Results taken from PubChem BioAssay AID1159580 (chemical genetic matrix, 2015).
“And” between values parts separate entries of the source, which are not always exact repeats. Equal values may be shown once. Out of some 5,500 compounds screened, about 2,000 (36%) were called active. Another 18% or so got no clear call; they are omitted. No stated cut-off is given here; in the data, active means normalized growth mostly below about 0.91 (no sharp cut-off); inconclusive means no clear call, values can overlap the other calls; inactive means mostly above about 0.92. This is one part of the list.

Experiment: chemical genetic growth profiling, strain panel (AID 1159580);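 further: tested at 20 µM; growth read once vehicle control cultures reached saturation at 30 °C; 1 = growth at the plate median or of vehicle wells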
Settings: S. cerevisiae deletion strains, growth OD

Measured: normalized growth

NS(=O)(=O)c1cc2c(cc1Cl)NC=NS2(=O)=O
inactive: locus YAL013W, strain DEP1, stronger effect = lower value 1 | locus YAL021C, strain ccr4, stronger effect = lower value 0.984 | locus YAL026C, strain drs2, stronger effect = lower value 1.01 | locus YAL030W, strain snc1, stronger effect = lower value 1 | locus YAL040C, strain CLN3, stronger effect = lower value 1 | locus YBL061C, strain skt5, stronger effect = lower value 1 | locus YBR009C, strain hhf1, stronger effect = lower value 0.983 | locus YBR021W, strain FUR4, stronger effect = lower value 1 | locus YBR023C, strain chs3, stronger effect = lower value 1 | locus YBR171W, strain sec66, stronger effect = lower value 1 | locus YBR229C, strain ROT2, stronger effect = lower value 1 | locus YBR231C, strain swc5, stronger effect = lower value 0.973 | locus YBR279W, strain paf1, stronger effect = lower value 0.997 | locus YCL011C, strain gbp2, stronger effect = lower value 1 | locus YCL016C, strain dcc1, stronger effect = lower value 0.999 | locus YCL029C, strain bik1, stronger effect = lower value 0.997 | locus YCL061C, strain MRC1 (second series), stronger effect = lower value 1 | locus YCL061C, strain MRC1, stronger effect = lower value 1.01 | locus YCL069W, strain vba3, stronger effect = lower value 1.01 | locus YCR088W, strain abp1, stronger effect = lower value 0.995 | locus YDL005C, strain med2, stronger effect = lower value 0.997 | locus YDL035C, strain GPR1, stronger effect = lower value 1.02 | locus YDL040C, strain nat1, stronger effect = lower value 1 | locus YDL074C, strain BRE1, stronger effect = lower value 1.01 | locus YDL101C, strain DUN1, stronger effect = lower value 1.01 | locus YDL134C, strain PPH21, stronger effect = lower value 1 | locus YDL185W, strain tfp1, stronger effect = lower value 0.974 | locus YDL192W, strain arf1, stronger effect = lower value 1 | locus YDR001C, strain nth1, stronger effect = lower value 1.03 | locus YDR069C, strain doa4, stronger effect = lower value 1 | locus YDR101C, strain arx1, stronger effect = lower value 0.996 | locus YDR137W, strain rgp1, stronger effect = lower value 0.999 | locus YDR150W, strain NUM1, stronger effect = lower value 1.01 | locus YDR159W, strain sac3, stronger effect = lower value 1 | locus YDR162C, strain NBP2, stronger effect = lower value 1.02 | locus YDR195W, strain ref2 0.93 | locus YDR297W, strain sur2, stronger effect = lower value 1 | locus YDR318W, strain mcm21, stronger effect = lower value 1 | locus YDR334W, strain swr1, stronger effect = lower value 1 | locus YDR335W, strain msn5, stronger effect = lower value 1.02 | locus YDR388W, stronger effect = lower value 0.997 | locus YDR392W, strain spt3, stronger effect = lower value 1 | locus YDR502C, strain sam2, stronger effect = lower value 1.01 | locus YEL003W, strain gim4, stronger effect = lower value 0.99 | locus YEL037C, strain rad23, stronger effect = lower value 0.999 | locus YEL061C, strain CIN8 (second series), stronger effect = lower value 1.02 | locus YEL061C, strain CIN8, stronger effect = lower value 1 | locus YER002W, strain NOP16, stronger effect = lower value 0.975 | locus YER015W, strain faa2, stronger effect = lower value 1.01 | locus YER016W, strain bim1, stronger effect = lower value 1.01 | locus YER110C, stronger effect = lower value 0.986 | locus YER111C, strain swi4, stronger effect = lower value 0.99 | locus YER155C, strain BEM2 (second series), stronger effect = lower value 0.963 | locus YER155C, strain BEM2, stronger effect = lower value 1 | locus YER167W, strain BCK2, stronger effect = lower value 1.03 | locus YFR010W, strain ubp6, stronger effect = lower value 1.02 | locus YGL078C, strain dbp3, stronger effect = lower value 1 | locus YGL086W, strain mad1, stronger effect = lower value 1 | locus YGL167C, strain pmr1, stronger effect = lower value 0.993 | locus YGL173C, strain kem1, stronger effect = lower value 0.989 | locus YGL227W, strain vid30, stronger effect = lower value 0.988 | locus YGL240W, strain doc1, stronger effect = lower value 0.988 | locus YGL248W, strain PDE1, stronger effect = lower value 1.01 | locus YGL253W, strain hxk2, stronger effect = lower value 1.03 | locus YGR078C, strain PAC10, stronger effect = lower value 1.01 | locus YGR135W, strain pre9, stronger effect = lower value 0.998 | locus YGR229C, strain SMI1, stronger effect = lower value 1.02 | locus YGR252W, strain gcn5, stronger effect = lower value 1.02 | locus YHR013C, strain ard1, stronger effect = lower value 0.966 | locus YHR027C, strain rpn1, stronger effect = lower value 1 | locus YHR030C, strain SLT2, stronger effect = lower value 1.01 and 0.954 | locus YHR079C, strain IRE1 (second series), stronger effect = lower value 1 | locus YHR079C, strain IRE1, stronger effect = lower value 0.965 | locus YHR094C, strain hxt1, stronger effect = lower value 0.995 | locus YHR129C, strain ARP1, stronger effect = lower value 1 | locus YHR142W, strain chs7, stronger effect = lower value 1.02 | locus YHR200W, strain rpn10, stronger effect = lower value 0.993 | locus YIL066C, strain RNR3, stronger effect = lower value 1.02 | locus YIL073C, strain SPO22, stronger effect = lower value 1.03 | locus YIL125W, strain kgd1, stronger effect = lower value 1 | locus YIR030C, strain dcg1, stronger effect = lower value 0.99 | locus YJL092W, strain hpr5, stronger effect = lower value 1.01 | locus YJL095W, strain BCK1 (second series), stronger effect = lower value 1 | locus YJL095W, strain BCK1, stronger effect = lower value 1.02 and 0.975 | locus YJL115W, strain asf1, stronger effect = lower value 1.01 | locus YJL129C, strain trk1, stronger effect = lower value 1.02 | locus YJL134W, strain LCB3, stronger effect = lower value 1 | locus YJL154C, strain vps35, stronger effect = lower value 0.989 | locus YJL164C, strain tpk1, stronger effect = lower value 1 | locus YJL166W, strain qcr8, stronger effect = lower value 0.985 | locus YJL168C, strain set2, stronger effect = lower value 0.995 | locus YJL187C, strain SWE1 (second series), stronger effect = lower value 1.03 | locus YJL187C, strain SWE1, stronger effect = lower value 1.01 | locus YJR043C, strain POL32, stronger effect = lower value 0.996 | locus YJR066W, strain TOR1, stronger effect = lower value 0.973
